In PubChem BioAssay (EPA / NIEHS) one finds outcome and AC50 data, which are given here for eleven compounds.

Each structure is given as a SMILES string. Several values for one entry are separate records, joined by “and”; a condition that tells them apart may be missing. Identical values can stand only once. Results filed as inconclusive are left out. Where a structure was tested more than once in an assay, its records may differ in their call. Activity calls are given as the source filed them. Rule for the calls, unless noted: active = hit-call score of the fitted dose curve at least 0.9, where 1 is the maximum; inconclusive = response in the unintended direction; inactive = score below 0.9.

As a reminder, the AC50 is the midpoint of the concentration-response curve, whichever way the signal moves.

For assay [1], the target named is Retinoic acid receptor RXR-alpha (Homo sapiens) (UniProt P19793). Nature of the assay: OT_NURR1_NURR1RXRa_0480: Odyssey Thera (OT) 8-hour HEK293T Protein Complementation Assay for Nurr1/retinoid X receptor (RXR) (AID 2283385). A digest of the protocol:
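Read-out: fluorescence from protein-fragment complementation between Nurr1 and RXRα in human HEK293T cells, 8 h after dosing. DMSO served as negative control; increased signal counted as activity.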

For assay [2] the target is unchanged. Nature of the assay: OT_NURR1_NURR1RXRa_1440: Odyssey Thera (OT) 24-hour HEK293T Protein Complementation Assay for Nurr1/retinoid X receptor (RXR) (AID 2283386). The method, boiled down:
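Fluorescence PCA read-out; HEK293T; 24 h post-dose; bait/prey fused to reporter fragments; gain-of-signal fit vs DMSO negative control.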

Assay [3] concerns the target Peroxisome proliferator-activated receptor gamma (Homo sapiens) (UniProt P37231). The experiment in a line: OT_PPARg_PPARgSRC1_0480: Odyssey Thera (OT) 8-hour Protein-Complementation Assay for Peroxisome Proliferator-activated Receptor Gamma / SRC-1 Co-activator (AID 2283387). The method, boiled down:
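HEK293T transiently transfected with PPARg and SRC-1 fused to Venus YFP fragments, compounds 8 h at 37C. Fixed, Draq5-stained cells imaged; nuclear/cytoplasmic 488 nm fluorescence ratio over at least 350 cells per image; gain fitted versus DMSO.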

Assay [4] shares this target. Nature of the assay: OT_PPARg_PPARgSRC1_1440: Odyssey Thera (OT) 24-hour Protein-Complementation Assay for Peroxisome Proliferator-activated Receptor Gamma/ SRC-1 Co-activator (AID 2283388). The method, boiled down: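 HEK293T cells transiently transfected with PPARg and SRC-1 fused via (Gly4Ser)2 linker to split Venus YFP fragments (IFP1/IFP2) were dosed 24 h; fixed, Draq5-stained, imaged at 488/635 nm; nuclear/cytoplasmic fluorescence ratio scored versus DMSO baseline, gain-of-signal.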

Read-out in assay [5]: Tumor necrosis factor receptor superfamily member 6 (Homo sapiens) (UniProt P25445)
The experiment in a line: LTEA_HepaRG_FAS: Life Technologies and Expression Analysis (LTEA) Assay for Fas cell surface death receptor (FAS) using HepaRG (AID 2283447; active = hit-call score of the fitted dose curve at least 0.9, where 1 is the maximum; inactive = score below 0.9). Conditions: mRNA level, 48 h; actives raise or lower the signal. The method, boiled down:
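FAS transcript level was measured by TaqMan qRT-PCR against three housekeeping genes after 48 h chemical exposure. Cells were HepaRG, 0.5% DMSO vehicle, with a top concentration of 100 uM and half-log dilutions over eight points, in duplicate.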

Read-out in assay [6]: Fatty acid synthase (Homo sapiens) (UniProt P49327)
The experiment in a line: LTEA_HepaRG_FASN: Life Technologies and Expression Analysis (LTEA) Assay for Fatty Acid Synthase (FASN) using HepaRG (AID 2283448; active = hit-call score of the fitted dose curve at least 0.9, where 1 is the maximum; inactive = score below 0.9). The conditions noted are these: mRNA level, 48 h; actives raise or lower the signal. The method, boiled down:
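HepaRG, 48 h exposure, 8-pt half-log series top 100 uM, 0.5% DMSO vehicle, duplicates. Readout: FASN transcript by Fluidigm qRT-PCR; housekeeping-normalized; bidirectional curve fit vs DMSO baseline.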

Read-out in assay [7]: Cyclin D2 (CCND2), CCND2 (gene 894)
Nature of the assay: LTEA_HepaRG_CCND2: Life Technologies and Expression Analysis (LTEA) Assay for Cyclin D2 (CCND2) using HepaRG (AID 2283449; active = hit-call score of the fitted dose curve at least 0.9, where 1 is the maximum; inactive = score below 0.9). Conditions: mRNA level, 48 h; actives raise or lower the signal. A digest of the protocol:
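CCND2 transcript levels, quantified by qRT-PCR and normalised to three housekeeping genes, were fitted bidirectionally against 0.5% DMSO. HepaRG cultures were dosed 48 h in duplicate with an 8-point half-log series up to 100 uM.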

Read-out in assay [8]: Cyclin Dependent Kinase Inhibitor 1A (CDKN1A), CDKN1A (gene 1026)
The experiment in a line: LTEA_HepaRG_CDKN1A: Life Technologies and Expression Analysis (LTEA) Assay for Cyclin Dependent Kinase Inhibitor 1A (CDKN1A) using HepaRG (AID 2283450; active = hit-call score of the fitted dose curve at least 0.9, where 1 is the maximum; inactive = score below 0.9). The conditions noted are these: mRNA level, 48 h; actives raise or lower the signal. The method, boiled down:
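Differentiated human HepaRG cells, pre-cultured 48 h, were exposed in duplicate for 48 h in serum-free induction medium to eight half-log concentrations up to 100 uM (0.5% DMSO). CDKN1A mRNA was measured by qRT-PCR, normalized to ACTB/GAPDH/POLR2A, bidirectionally fitted versus DMSO.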

Read-out in assay [9]: catalase (CAT), CAT (gene 847)
Nature of the assay: LTEA_HepaRG_CAT: Life Technologies and Expression Analysis (LTEA) Assay for catalase (CAT) using HepaRG (AID 2283452; active = hit-call score of the fitted dose curve at least 0.9, where 1 is the maximum; inactive = score below 0.9;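 for AC50: TaqMan qRT-PCR signal normalized to ACTB GAPDH and POLR2A housekeeping genes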). Conditions: mRNA level, 48 h; actives raise or lower the signal. A digest of the protocol:
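Expression of CAT was quantified by TaqMan qRT-PCR with ACTB/GAPDH/POLR2A normalization after 48 h chemical exposure of HepaRG. Eight-point half-log series, top 100 uM, in 0.5% DMSO; gain or loss fitted against vehicle.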

A short description of assay [10]: CEETOX_H295R_11DCORT: CeeTox H295R High-throughput Steroidogenesis Assay for 11-Deoxycortisol (11DCORT) (AID 2283432; active = hit-call score of the fitted dose curve at least 0.9, where 1 is the maximum; inactive = score below 0.9). Conditions: actives raise or lower the signal. The method, boiled down:
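H295R cells prestimulated 48 h with 10 uM forskolin, then exposed 48 h to chemical in 0.1% DMSO. 11-Deoxycortisol in medium quantified by HPLC-MS/MS after MTBE extraction; bidirectional fit versus DMSO. MTT viability read in same wells.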

A short description of assay [11]: CEETOX_H295R_OHPREG: CeeTox H295R High-throughput Steroidogenesis Assay for OH-Pregnenolone (OHPREG) (AID 2283434; active = hit-call score of the fitted dose curve at least 0.9, where 1 is the maximum; inactive = score below 0.9). The conditions noted are these: actives raise or lower the signal. A digest of the protocol: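 Secreted 17alpha-hydroxypregnenolone measured by HPLC-MS/MS after liquid-liquid extraction. Human adrenal H295R cells received 48 h forskolin (10 uM) stimulation before 48 h chemical exposure at 0.1% final DMSO; MTT viability in same wells; bidirectional fit against DMSO.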

The nature of assay [12]: CEETOX_H295R_OHPROG: CeeTox H295R High-throughput Steroidogenesis Assay for OH-Progesterone (OHPROG) (AID 2283435; active = hit-call score of the fitted dose curve at least 0.9, where 1 is the maximum; inactive = score below 0.9). Conditions: actives raise or lower the signal. A digest of the protocol: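 HPLC-MS/MS quantification of 17alpha-hydroxyprogesterone secreted by H295R cells after 48 h chemical exposure, following 48 h 10 uM forskolin prestimulation. Gain or loss of signal fitted relative to DMSO. Viability checked by MTT in the same wells.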

Assay [13] in a line: CEETOX_H295R_CORTIC: CeeTox H295R High-throughput Steroidogenesis Assay for Corticosterone (CORTIC) (AID 2283437; active = hit-call score of the fitted dose curve at least 0.9, where 1 is the maximum; inactive = score below 0.9). The conditions noted are these: actives raise or lower the signal. A digest of the protocol: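 Medium corticosterone was quantified by tandem mass spectrometry following 48 hours of chemical exposure (0.1% DMSO) in human H295R cells previously stimulated 48 hours with 10 uM forskolin. Viability checked by MTT; chemicals diluted and retested when viability fell below 70%.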

Assay [14] is described as follows: CEETOX_H295R_CORTISOL: CeeTox H295R High-throughput Steroidogenesis Assay for Cortisol (AID 2283438; active = hit-call score of the fitted dose curve at least 0.9, where 1 is the maximum; inactive = score below 0.9;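 note: cortisol secreted into medium quantified by LC-MS/MS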). The conditions noted are these: actives raise or lower the signal. A digest of the protocol: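 Read-out: cortisol in culture medium by reverse-phase C18 HPLC with ESI-positive tandem MS, after MTBE liquid-liquid extraction. Cells: human adrenal H295R, forskolin-primed (10 uM, 48 h) before 48 h chemical exposure in 0.1% DMSO.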

The nature of assay [15]: CEETOX_H295R_DOC: CeeTox H295R High-throughput Steroidogenesis Assay for DOC (AID 2283439; active = hit-call score of the fitted dose curve at least 0.9, where 1 is the maximum; inactive = score below 0.9). The conditions noted are these: actives raise or lower the signal. The method, boiled down:
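Human adrenocortical H295R cells, passages up to 10, received 10 uM forskolin for 48 h before chemical addition. After another 48 h exposure in 0.1% DMSO, secreted DOC was measured by LC-MS/MS, with gain or loss fitted against DMSO controls.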

A short description of assay [16]: CEETOX_H295R_PROG: CeeTox H295R High-throughput Steroidogenesis Assay for Progesterone (PROG) (AID 2283442; active = hit-call score of the fitted dose curve at least 0.9, where 1 is the maximum; inactive = score below 0.9). The conditions noted are these: actives raise or lower the signal. A digest of the protocol:
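H295R human adrenal cells were prestimulated with 10 uM forskolin for 48 h, then exposed to test chemical (0.1% DMSO final) for 48 h. Medium progesterone was MTBE-extracted and quantified by HPLC-MS/MS, with bidirectional fitting against DMSO.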

Read-out in assay [17]: Cyclin D1 (CCND1), CCND1 (gene 595)
The experiment in a line: LTEA_HepaRG_CCND1: Life Technologies and Expression Analysis (LTEA) Assay for Cyclin D1 (CCND1) using HepaRG (AID 2283451; active = hit-call score of the fitted dose curve at least 0.9, where 1 is the maximum; inactive = score below 0.9). The conditions noted are these: mRNA level, 48 h; actives raise or lower the signal. The method, boiled down:
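Differentiated human HepaRG cells in serum-free induction medium were exposed 48 h to eight half-log concentrations up to 100 uM in 0.5% DMSO; mRNA quantified by TaqMan qRT-PCR, normalized to ACTB, GAPDH, POLR2A, fitted bidirectionally versus DMSO.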

Retinoic acid receptor RXR-alpha (Homo sapiens), sequence (P19793 whole entry, looked up, the tested form may be a part): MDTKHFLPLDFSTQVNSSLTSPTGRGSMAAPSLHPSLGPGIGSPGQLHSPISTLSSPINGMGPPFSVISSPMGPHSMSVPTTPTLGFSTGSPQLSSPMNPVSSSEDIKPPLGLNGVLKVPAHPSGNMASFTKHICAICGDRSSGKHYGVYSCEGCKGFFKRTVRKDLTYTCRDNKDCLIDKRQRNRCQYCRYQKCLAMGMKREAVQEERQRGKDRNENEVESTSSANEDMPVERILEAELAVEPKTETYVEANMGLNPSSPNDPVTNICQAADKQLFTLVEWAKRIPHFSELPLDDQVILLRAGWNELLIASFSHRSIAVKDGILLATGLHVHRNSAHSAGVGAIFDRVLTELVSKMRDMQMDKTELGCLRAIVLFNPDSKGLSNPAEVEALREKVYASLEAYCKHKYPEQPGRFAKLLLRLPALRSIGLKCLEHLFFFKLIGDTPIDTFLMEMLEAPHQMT
Fatty acid synthase (Homo sapiens), sequence (P49327 whole entry, looked up): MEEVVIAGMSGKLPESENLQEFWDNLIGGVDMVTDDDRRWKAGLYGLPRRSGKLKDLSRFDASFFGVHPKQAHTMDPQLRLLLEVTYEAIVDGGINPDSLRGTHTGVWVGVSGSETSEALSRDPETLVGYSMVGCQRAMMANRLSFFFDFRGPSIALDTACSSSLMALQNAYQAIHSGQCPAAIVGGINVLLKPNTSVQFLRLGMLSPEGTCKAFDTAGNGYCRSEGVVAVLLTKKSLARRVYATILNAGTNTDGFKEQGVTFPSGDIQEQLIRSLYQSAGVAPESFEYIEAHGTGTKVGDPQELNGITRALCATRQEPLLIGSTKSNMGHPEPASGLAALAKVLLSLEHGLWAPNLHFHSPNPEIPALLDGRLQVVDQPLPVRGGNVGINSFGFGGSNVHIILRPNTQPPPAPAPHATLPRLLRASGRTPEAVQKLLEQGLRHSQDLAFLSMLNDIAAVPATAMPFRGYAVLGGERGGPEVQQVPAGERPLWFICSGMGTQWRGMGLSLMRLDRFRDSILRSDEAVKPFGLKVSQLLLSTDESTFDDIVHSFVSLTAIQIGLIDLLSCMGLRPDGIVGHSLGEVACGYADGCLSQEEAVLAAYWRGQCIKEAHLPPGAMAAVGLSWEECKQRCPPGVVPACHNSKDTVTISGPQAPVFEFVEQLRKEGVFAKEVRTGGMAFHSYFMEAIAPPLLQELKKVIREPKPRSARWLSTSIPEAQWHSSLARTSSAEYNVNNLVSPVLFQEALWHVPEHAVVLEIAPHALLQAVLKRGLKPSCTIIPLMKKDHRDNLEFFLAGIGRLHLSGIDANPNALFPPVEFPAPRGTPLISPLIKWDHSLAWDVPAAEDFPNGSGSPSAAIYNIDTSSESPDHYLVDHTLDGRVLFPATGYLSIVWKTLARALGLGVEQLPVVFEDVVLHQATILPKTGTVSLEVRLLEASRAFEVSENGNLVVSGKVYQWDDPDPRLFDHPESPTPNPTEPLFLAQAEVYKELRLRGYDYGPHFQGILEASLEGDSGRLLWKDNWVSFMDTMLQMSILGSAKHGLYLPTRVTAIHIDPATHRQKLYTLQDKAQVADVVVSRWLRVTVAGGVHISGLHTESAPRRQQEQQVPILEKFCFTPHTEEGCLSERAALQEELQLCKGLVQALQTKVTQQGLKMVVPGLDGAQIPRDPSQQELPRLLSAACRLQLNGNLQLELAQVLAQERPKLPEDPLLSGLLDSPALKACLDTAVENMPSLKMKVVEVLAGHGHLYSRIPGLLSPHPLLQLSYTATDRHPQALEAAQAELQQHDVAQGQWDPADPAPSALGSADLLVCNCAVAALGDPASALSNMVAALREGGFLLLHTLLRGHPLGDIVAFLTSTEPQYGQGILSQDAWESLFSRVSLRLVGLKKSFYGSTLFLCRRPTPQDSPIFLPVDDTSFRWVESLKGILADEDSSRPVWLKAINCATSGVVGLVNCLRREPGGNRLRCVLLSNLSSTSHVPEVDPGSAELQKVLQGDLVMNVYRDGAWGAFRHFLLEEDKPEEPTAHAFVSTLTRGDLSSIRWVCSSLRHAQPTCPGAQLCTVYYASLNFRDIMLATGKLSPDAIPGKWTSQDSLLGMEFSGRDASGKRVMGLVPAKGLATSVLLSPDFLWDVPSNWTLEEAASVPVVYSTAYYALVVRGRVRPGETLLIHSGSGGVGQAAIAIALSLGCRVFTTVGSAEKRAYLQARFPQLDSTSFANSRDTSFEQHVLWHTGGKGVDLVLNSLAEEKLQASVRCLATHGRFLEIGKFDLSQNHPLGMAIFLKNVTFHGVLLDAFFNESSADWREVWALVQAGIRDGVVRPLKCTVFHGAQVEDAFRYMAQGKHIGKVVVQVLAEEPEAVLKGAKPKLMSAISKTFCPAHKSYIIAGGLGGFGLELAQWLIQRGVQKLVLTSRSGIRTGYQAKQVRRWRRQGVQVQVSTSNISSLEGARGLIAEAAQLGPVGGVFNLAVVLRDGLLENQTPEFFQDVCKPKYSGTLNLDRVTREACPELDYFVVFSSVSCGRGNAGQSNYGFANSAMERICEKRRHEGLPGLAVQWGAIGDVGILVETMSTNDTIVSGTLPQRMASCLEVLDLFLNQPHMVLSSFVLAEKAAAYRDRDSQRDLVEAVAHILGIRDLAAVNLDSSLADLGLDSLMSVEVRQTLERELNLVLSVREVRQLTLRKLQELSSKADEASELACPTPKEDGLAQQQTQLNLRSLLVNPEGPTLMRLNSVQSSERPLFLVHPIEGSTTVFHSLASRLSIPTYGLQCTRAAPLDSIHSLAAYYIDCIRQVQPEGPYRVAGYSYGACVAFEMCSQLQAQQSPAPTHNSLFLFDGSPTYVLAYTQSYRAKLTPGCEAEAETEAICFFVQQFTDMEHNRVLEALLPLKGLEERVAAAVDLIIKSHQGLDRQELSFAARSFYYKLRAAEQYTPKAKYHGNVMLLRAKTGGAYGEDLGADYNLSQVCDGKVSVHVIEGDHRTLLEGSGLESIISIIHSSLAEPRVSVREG
Peroxisome proliferator-activated receptor gamma (Homo sapiens), sequence (P37231 whole entry, looked up, the tested form may be a part): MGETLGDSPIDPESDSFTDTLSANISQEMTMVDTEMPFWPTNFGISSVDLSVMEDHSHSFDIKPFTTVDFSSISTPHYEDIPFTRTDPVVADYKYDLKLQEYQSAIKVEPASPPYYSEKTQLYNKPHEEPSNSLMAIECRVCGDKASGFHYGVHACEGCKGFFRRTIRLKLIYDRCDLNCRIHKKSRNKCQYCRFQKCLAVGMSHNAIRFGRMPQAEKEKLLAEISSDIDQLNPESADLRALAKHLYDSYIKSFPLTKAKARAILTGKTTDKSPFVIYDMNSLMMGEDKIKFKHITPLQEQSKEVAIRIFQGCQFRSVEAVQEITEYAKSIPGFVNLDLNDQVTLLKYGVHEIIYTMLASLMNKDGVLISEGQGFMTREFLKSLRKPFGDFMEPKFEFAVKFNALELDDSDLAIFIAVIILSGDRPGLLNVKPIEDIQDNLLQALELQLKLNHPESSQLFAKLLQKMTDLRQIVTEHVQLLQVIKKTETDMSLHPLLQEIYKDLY

Regarding `CCCCC(CC)COC(=O)CCCCCCCCC(=O)OCC(CC)CCCC` (configuration not stated), the compound was called inactive in assay [1], in assay [2], in [3], in assay [4], in [5] and in assay [6]. Also, the compound was called inactive in assay [7], in assay [8] and in assay [9].
Regarding `CC1=CC(=O)CC(C)(C)C1`, the result in [1], in assay [2], in [3], in assay [4], in assay [10] and in assay [11] was inactive. For the same compound, the compound was called inactive in assay [12], in assay [13], in assay [14], in assay [15], in [16] and in [5]. Also, the outcome in assay [7], in assay [8], in assay [17] and in assay [9] was inactive.
Regarding `Nc1cccc(N)c1`, the call in assay [1], in assay [2], in [3], in assay [4], in assay [5] and in assay [7] was inactive. In addition, the compound was classed as inactive in assay [8] and in [9].
Consider `CC(C)=CCC/C(C)=C/CO`, for which the compound was classed as inactive in assay [1], in assay [2], in [3], in [4], in assay [5] and in assay [6]. Moreover, the call in assay [7], in [8] and in assay [9] was inactive.
As for `CC(C)=CCCC(C)CCO` (configuration not stated), the AC50 in assay [1] is 90.2 µM (active). The outcome in assay [1], in assay [2], in assay [3], in assay [4], in assay [5] and in [6] was inactive. Further, the compound was called inactive in assay [8] and in [9].
As for `CC(C)CCCCCCOC(=O)c1ccc(C(=O)OCCCCCCC(C)C)c(C(=O)OCCCCCCC(C)C)c1`, the compound was classed as inactive in assay [1], in assay [2], in assay [3], in assay [4], in assay [5] and in assay [7]. For the same compound, the call in [8], in assay [17] and in assay [9] was inactive.
Consider `COC(=O)CC(=O)OC`, for which the compound was classed as inactive in assay [1], in [2], in assay [3], in [4], in [5] and in assay [8]. In addition, the call in [9] was inactive. In addition, the AC50 in assay [6] was 50 µM (active).
For the compound `CCCCC(CC)COC(=O)c1ccc(C(=O)OCC(CC)CCCC)cc1` (configuration not stated), the outcome in assay [1], in assay [2], in assay [3], in [4], in assay [5] and in [6] was inactive. Besides, the call in [7], in [8] and in assay [9] was inactive.
On to `Cn1cnc([N+](=O)[O-])c1Sc1ncnc2nc[nH]c12`, for which the outcome in [1], in [2], in [3], in [4], in assay [5] and in assay [7] was inactive. Moreover, the results for the half-maximal activity concentration (AC50) in assay [8] and in assay [9] were 4.48 µM (active) and 1.69 µM (active), respectively.
Regarding `O=c1n(CC2CO2)c(=O)n(CC2CO2)c(=O)n1CC1CO1` (configuration not stated), the AC50 in assay [1] was 50 µM (active) and 34.7 µM (active); in [5] it was 89.1 µM (active); in assay [8] it was 58.7 µM (active). Besides, the outcome in assay [2], in assay [3], in assay [4], in [6], in [7] and in assay [9] was inactive.
`CCCCCCCCCCCCCCCO`: the call in assay [1], in assay [2], in assay [3], in [4], in assay [11] and in assay [12] was inactive. In addition, the compound was called inactive in assay [5], in [6], in assay [7], in assay [8], in assay [17] and in assay [9]. In addition, in assay [16], the AC50 was 14.8 µM (active).
